Among the data in ChEMBL document CHEMBL2218924, “A broad activity screen in support of a chemogenomic map for kinase signalling research and drug discovery” (Biochem J, 2013) are residual activity values, retold here.

In assay [1] the target is MAP kinase-activated protein kinase 3 (Homo sapiens) (UniProt Q16644). Particulars: at 1 µM.
Assay [2] concerns the target T1, Serine/threonine-protein kinase STK11 (Homo sapiens) (UniProt Q15831).
T1 sequence (whole entry): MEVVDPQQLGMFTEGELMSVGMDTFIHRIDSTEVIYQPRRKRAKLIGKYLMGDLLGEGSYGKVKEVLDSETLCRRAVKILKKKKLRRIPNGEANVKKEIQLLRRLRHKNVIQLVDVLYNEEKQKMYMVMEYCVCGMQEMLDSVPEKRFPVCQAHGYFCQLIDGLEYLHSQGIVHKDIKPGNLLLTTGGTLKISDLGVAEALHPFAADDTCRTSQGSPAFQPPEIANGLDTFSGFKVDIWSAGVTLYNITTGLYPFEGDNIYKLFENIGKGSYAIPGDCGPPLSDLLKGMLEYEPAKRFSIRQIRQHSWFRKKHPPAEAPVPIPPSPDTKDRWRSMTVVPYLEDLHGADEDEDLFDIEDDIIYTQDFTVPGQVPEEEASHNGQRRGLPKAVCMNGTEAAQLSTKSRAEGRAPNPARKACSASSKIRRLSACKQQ
To be noted: at 10 µM.

Assay [3] has as its target Serine/threonine-protein kinase 10 (Homo sapiens) (UniProt O94804). Particulars: at 1 µM.
Assay [4] shares this target. Particulars: at 10 µM.
The target in assay [5] is Tyrosine-protein kinase Lck (Homo sapiens) (UniProt P06239). Particulars: at 1 µM.
Chain of Tyrosine-protein kinase Lck (Homo sapiens) (P06239 2-509 limits assumed): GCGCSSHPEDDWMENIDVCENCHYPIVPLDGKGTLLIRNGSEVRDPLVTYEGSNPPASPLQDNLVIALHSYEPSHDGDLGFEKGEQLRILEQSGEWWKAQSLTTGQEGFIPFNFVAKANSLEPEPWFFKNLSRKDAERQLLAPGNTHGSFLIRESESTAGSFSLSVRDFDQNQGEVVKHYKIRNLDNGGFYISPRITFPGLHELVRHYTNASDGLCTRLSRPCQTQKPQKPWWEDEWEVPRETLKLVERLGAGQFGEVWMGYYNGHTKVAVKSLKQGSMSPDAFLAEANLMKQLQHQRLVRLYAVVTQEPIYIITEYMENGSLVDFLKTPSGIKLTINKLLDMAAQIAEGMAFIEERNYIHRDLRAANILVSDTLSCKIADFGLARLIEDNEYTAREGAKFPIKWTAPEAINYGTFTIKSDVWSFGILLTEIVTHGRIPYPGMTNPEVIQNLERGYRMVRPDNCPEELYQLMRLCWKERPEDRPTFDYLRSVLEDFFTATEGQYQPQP
The target is the same in assay [6]. Particulars: at 10 µM.
Assay [7] shares this target. Particulars: at 1 µM. The source holds these as a separate data set.
The target is the same in assay [8]. Particulars: at 10 µM. This is another data set of the same source.
In assay [9] the target is Tyrosine-protein kinase Lyn (Homo sapiens) (UniProt P07948). Particulars: at 1 µM.
Chain of Tyrosine-protein kinase Lyn (Homo sapiens) (P07948 2-512 limits assumed): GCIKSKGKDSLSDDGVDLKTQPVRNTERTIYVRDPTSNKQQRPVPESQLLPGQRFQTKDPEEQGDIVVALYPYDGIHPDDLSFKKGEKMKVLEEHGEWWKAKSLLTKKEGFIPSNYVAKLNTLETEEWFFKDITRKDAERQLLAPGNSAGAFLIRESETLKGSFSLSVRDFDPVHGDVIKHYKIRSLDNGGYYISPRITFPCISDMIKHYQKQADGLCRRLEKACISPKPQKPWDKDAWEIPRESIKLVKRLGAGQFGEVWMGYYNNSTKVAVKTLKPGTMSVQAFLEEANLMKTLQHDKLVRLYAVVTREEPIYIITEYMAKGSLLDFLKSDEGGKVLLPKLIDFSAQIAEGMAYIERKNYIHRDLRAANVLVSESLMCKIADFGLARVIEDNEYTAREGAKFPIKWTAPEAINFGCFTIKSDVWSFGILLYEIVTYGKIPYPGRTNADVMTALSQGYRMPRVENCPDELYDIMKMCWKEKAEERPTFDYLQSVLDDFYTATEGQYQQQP
For assay [10] the target is unchanged. Particulars: at 10 µM.
Assay [11] concerns the target Mitogen-activated protein kinase 3 (Homo sapiens) (UniProt P27361). To be noted: at 1 µM.
Assay [12] shares this target. To be noted: at 10 µM.
In assay [13] the target is Mitogen-activated protein kinase 1 (Homo sapiens) (UniProt P28482). Particulars: at 1 µM.
Chain of Mitogen-activated protein kinase 1 (Homo sapiens) (P28482 whole entry): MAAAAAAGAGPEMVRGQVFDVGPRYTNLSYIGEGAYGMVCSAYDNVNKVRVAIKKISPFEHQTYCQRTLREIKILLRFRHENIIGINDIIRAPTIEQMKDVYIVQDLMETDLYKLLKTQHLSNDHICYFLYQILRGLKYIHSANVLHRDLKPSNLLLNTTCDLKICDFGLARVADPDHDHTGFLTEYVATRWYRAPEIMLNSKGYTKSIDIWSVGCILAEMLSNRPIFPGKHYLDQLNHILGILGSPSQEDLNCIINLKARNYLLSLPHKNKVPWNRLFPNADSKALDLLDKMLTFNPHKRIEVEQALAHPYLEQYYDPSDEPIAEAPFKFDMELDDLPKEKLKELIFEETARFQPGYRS
Assay [14] shares this target. To be noted: at 10 µM.
Assay [15] has as its target MAP kinase-activated protein kinase 3 (Homo sapiens) (UniProt Q16644). To be noted: at 10 µM.
Assay [16] deals with Serine/threonine-protein kinase MARK1 (Homo sapiens) (UniProt Q9P0L2). Particulars: at 1 µM.
Chain of Serine/threonine-protein kinase MARK1 (Homo sapiens) (Q9P0L2 whole entry, looked up): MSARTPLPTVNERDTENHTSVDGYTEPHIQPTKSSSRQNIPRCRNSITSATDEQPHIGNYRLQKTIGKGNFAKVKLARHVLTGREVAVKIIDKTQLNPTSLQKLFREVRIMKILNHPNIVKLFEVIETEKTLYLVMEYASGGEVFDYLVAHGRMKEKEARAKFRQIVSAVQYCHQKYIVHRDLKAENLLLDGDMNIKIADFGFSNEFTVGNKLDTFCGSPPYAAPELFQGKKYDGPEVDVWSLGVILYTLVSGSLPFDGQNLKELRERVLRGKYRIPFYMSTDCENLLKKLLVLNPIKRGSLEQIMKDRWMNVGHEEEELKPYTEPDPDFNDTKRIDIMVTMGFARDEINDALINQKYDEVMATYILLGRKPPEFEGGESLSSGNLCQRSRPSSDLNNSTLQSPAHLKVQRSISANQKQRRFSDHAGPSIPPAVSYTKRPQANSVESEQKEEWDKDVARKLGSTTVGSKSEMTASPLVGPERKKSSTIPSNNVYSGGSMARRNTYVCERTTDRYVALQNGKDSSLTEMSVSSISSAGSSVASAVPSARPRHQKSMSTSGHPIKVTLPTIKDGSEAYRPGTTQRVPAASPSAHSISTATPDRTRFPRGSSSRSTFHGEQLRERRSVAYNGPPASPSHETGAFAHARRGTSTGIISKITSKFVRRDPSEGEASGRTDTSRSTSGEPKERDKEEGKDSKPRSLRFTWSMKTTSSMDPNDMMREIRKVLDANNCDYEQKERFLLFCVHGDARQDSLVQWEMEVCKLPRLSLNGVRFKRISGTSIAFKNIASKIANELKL
For assay [17] the target is unchanged. To be noted: at 10 µM.
Assay [18] has as its target T1, Serine/threonine-protein kinase STK11 (Homo sapiens). Particulars: at 1 µM.
In assay [19] the target is MAP kinase-activated protein kinase 2 (Homo sapiens) (UniProt P49137). To be noted: at 1 µM.
Chain of MAP kinase-activated protein kinase 2 (Homo sapiens) (P49137 whole entry, looked up): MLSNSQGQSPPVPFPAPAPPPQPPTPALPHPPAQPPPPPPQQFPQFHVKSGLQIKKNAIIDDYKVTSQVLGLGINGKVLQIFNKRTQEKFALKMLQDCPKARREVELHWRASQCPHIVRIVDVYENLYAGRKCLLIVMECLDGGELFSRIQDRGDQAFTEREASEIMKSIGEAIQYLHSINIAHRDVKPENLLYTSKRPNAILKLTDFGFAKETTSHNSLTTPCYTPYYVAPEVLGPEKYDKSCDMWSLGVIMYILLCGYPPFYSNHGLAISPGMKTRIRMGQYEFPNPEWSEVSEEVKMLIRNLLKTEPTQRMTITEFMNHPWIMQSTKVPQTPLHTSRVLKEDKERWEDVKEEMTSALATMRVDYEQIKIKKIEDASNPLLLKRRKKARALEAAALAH
The target is the same in assay [20]. Particulars: at 10 µM.

Chain of MAP kinase-activated protein kinase 3 (Homo sapiens) (Q16644 whole entry, looked up): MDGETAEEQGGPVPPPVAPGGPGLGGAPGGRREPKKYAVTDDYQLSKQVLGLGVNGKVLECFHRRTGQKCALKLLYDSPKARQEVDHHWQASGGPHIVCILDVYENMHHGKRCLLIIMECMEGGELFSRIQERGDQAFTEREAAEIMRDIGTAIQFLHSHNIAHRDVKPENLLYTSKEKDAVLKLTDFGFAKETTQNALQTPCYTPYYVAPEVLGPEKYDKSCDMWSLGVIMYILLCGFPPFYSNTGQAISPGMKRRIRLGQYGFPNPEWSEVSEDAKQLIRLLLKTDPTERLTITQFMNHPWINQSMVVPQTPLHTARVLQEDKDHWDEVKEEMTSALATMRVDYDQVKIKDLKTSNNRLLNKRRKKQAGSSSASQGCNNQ
Chain of Serine/threonine-protein kinase 10 (Homo sapiens) (O94804 whole entry, looked up): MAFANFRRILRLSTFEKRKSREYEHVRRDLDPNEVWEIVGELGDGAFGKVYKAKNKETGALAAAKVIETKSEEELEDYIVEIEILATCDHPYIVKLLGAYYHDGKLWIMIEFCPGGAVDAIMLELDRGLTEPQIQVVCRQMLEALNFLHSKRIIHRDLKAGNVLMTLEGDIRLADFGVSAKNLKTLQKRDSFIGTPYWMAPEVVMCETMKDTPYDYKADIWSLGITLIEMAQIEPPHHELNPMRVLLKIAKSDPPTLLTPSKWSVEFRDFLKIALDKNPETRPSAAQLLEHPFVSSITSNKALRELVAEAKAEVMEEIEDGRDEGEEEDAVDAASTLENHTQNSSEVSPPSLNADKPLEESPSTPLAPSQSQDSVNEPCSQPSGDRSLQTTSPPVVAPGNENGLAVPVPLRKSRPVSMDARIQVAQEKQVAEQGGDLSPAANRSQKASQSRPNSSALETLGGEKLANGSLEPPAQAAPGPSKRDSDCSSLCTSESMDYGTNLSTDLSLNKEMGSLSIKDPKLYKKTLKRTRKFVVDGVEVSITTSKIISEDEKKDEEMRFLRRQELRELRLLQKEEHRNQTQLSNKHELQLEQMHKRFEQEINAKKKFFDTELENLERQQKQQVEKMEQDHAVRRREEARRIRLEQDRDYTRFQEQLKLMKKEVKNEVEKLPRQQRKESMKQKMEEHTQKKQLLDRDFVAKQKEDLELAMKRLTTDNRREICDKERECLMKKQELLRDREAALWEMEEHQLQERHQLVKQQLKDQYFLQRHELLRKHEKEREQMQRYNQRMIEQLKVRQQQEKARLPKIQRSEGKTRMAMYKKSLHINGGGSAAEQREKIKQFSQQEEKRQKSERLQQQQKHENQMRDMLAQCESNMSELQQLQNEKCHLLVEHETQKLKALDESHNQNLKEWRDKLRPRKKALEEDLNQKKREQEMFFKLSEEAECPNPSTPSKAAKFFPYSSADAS
Chain of Mitogen-activated protein kinase 3 (Homo sapiens) (P27361 whole entry): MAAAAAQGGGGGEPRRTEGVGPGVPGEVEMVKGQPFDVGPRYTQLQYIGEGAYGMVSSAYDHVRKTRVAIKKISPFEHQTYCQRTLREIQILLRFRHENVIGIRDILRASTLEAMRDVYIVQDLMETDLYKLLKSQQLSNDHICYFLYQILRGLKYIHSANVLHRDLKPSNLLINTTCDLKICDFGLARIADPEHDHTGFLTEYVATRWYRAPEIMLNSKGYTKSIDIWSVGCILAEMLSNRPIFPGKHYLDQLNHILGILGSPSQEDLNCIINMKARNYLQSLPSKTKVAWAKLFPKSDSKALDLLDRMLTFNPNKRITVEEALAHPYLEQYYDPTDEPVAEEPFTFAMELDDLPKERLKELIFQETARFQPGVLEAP

For the compound `COc1ccc(OC)c2c(=S)c3ccccc3[nH]c12`, the residual activity in assay [1] turned out to be 100%.

For the compound `CCn1cnc2c(Nc3cccc(Cl)c3)nc(N[C@@H]3CCCC[C@@H]3N)nc21`, the residual activity came to 90% in [2]; 60% in assay [3]; 15% in assay [4]; 27% in assay [5]; 22% in assay [6]; 61% in assay [7]. The residual activity was determined as 20% in assay [8]; 6% in [9]; 1% in assay [10]; 49% in assay [11]; 10% in assay [12]; 62% in assay [13]. The residual activity was found to be 11% in assay [14]; 115% in assay [1]; 88% in assay [15]; 77% in assay [16]; 35% in [17].

As for `O=C1C(Cl)=C(N2C(=O)CCC2=O)C(=O)c2ccccc21`, the residual activity in [1] is 101%.

In the case of `O=C1c2ccccc2-c2nc3nnnn3nc21`, the residual activity in assay [18] was 108%; in assay [2], 101%; in assay [5], 134%; in assay [7], 104%; in assay [8], 124%; in [10] it was 64%. The residual activity in assay [1] was 105%; in [15], 108%; in [16], 107%; in assay [17], 104%.

With `CCc1nc(-c2ccc(OC)cc2)[nH]c1-c1ccncc1`, the residual activity is 48% in assay [4]; 100% in [11]; 64% in assay [19]; 82% in assay [20]; 121% in [1]; 118% in assay [15].

As to `C[S+]([O-])c1ccc(-c2nc(-c3ccc(F)cc3)c(-c3ccncc3)[nH]2)cc1` (stereo not drawn), the residual activity in assay [18] worked out at 109%; in [2], 85%; in [3], 109%; in assay [4] it was 79%; in assay [5], 79%; in [6], 27%. The residual activity in assay [8] was found to be 32%; in [9], 47%; in assay [10], 13%; in assay [11], 124%; in assay [12], 101%; in [13], 118%. Also, the residual activity in [14] worked out at 95%; in [19] it was 104%; in [20] it was 133%; in assay [1] it was 104%; in [15], 92%; in assay [16] it was 105%. Besides, the residual activity in assay [17] worked out at 108%.

Regarding `O=C1NC(=O)c2c1c1c3ccccc3[nH]c1c1[nH]c3cc(Br)ccc3c21`, the residual activity in [1] worked out at 87%.

As to `O=C1NC(=O)c2c1c1c3ccccc3n3c1c1c2c2ccccc2n1C1CCC3O1`, the residual activity in assay [5] is 50%; in assay [6] it was 62%; in [7], 70%; in [8] it was 71%; in [9], 10%; in assay [10], 10%. The residual activity in [11] was found to be 128%; in assay [12] it was 83%; in assay [1], 95%; in assay [15], 95%; in assay [16] it was 38%; in assay [17], 29%.

As to `N#C/C(=C(\N)Sc1ccc(N)cc1)c1ccccc1C(F)(F)F`, the residual activity in [1] is 98%.
